This note sets out measurements from PubChem BioAssay (NCI).

The panel holds about 83,000 compounds, 20% with a hit somewhere; the sample as a whole holds those more often.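 Treatment: one concentration, 48 hours, 96-well format. Scoring: percent growth, with anything below 10 considered active.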 Values without a mark were called inactive. Activity calls are given as the source filed them.

Common to all, as to assay: NCI-60 one-dose screen, 48 h (100 = growth as untreated, 0 = no growth, -100 = all killed)
Common to all, as to conditions: 10 µM unless noted

For experiment [1], the system named is HCT-15 colon.
Experiment [2] concerns HT29 colon.
Experiment [3] deals with SNB-75 CNS.
Experiment [4] has as its system SNB-19 CNS.
The subject of experiment [5] is U251 CNS.
The test system of experiment [6] is SK-MEL-5 melanoma.
The test system of experiment [7] is UACC-62 melanoma.
Experiment [8] deals with LOX IMVI melanoma.
Experiment [9] deals with SK-MEL-28 melanoma.
Experiment [10] deals with PC-3 prostate.

In the case of `CC(C)(C)N1CC(OC(N)=O)C1`, the growth in experiment [1] was 113%; in experiment [2] it was 101%; in experiment [3], 81.6%; in [4], 106%; in [5], 101%; in experiment [6], 102%. Moreover, the growth was 103% in [7], 96.3% in [8] and 109% in [9].

In the case of `CCN(CC)CCOc1ccc(/C(=C(\C)c2ccc(OC)c(F)c2)c2ccc(Cl)cc2)cc1`, the growth is 7.79% (active) in experiment [1]; 14.9% in experiment [2]; 94.7% in experiment [3]; 91.8% in [4]; 66.8% in experiment [5]; 64.8% in experiment [10]. Besides, the growth is 60.1% in experiment [7], 1.85% (active) in [8] and 68% in experiment [9].

In the case of `CN1CCN(C(=O)[C@@]2(C)CC[C@]3(C)CC[C@]4(C)C(=CC[C@@H]5[C@@]6(C)C/C(=C/c7ccncc7)C(=O)C(C)(C)[C@@H]6CC[C@]54C)[C@@H]3C2)CC1`, the growth in experiment [2] was 10.9%; in experiment [3], 62.7%; in experiment [4], 62.7%; in experiment [5], 32.6%; in experiment [10], 23.8%; in experiment [6], 39.3%. For the same molecule, the growth in experiment [7] was 37.8%; in experiment [8], 28.5%; in experiment [9] it was 48.7%.

Turning to `OCCCCc1nccc2c1[nH]c1ccccc12`, the growth was 104% in experiment [1]; 94.6% in [2]; 80.5% in [3]; 110% in experiment [4]; 108% in experiment [5]; 97.5% in experiment [6]. Also, the growth was 96.8% in experiment [7], 99.8% in [8] and 111% in experiment [9].

Consider `COC1(CC[C@@H](C)COC2OC(CO)C(O)C(O)C2O)O[C@H]2C[C@H]3[C@@H]4CC=C5C[C@@H](OC6OC(CO)C(OC7OC(C)C(O)C(O)C7O)C(O)C6OC6OC(C)C(O)C(O)C6O)CC[C@]5(C)[C@H]4CC[C@]3(C)[C@H]2[C@@H]1C` (stereo partly specified), for which the growth in experiment [1] was -88.7% (active); in [2], -76.6% (active); in [3], -70.5% (active); in experiment [4], -64.1% (active); in experiment [5], -98.1% (active); in experiment [6] it was -65.1% (active). Moreover, the growth in [7] is -92.1% (active); in experiment [8], -95.9% (active); in experiment [9] it was -95.7% (active).

As to `CN(C)CCC(O)(Cc1ccccc1)c1ccccc1` (stereo unspecified), the growth in experiment [1] is 108%; in experiment [2], 103%; in experiment [3] it was 102%; in [4] it was 112%; in experiment [10], 92.9%; in experiment [6], 108%. The growth in experiment [7] was 117%; in [8] it was 99.2%; in experiment [9] it was 112%.

`N=c1ccn2c(n1)OC1C(O)C(CO)OC12` (stereo unspecified): the growth in [1] was 49.9%; in experiment [2], 34.4%; in [3], 11.4%; in experiment [4], 44%; in experiment [5] it was 37.7%; in [6], 45.9%. In addition, the growth is 43.9% in experiment [7], 10.3% in experiment [8] and 53.3% in [9].

Take `Cc1c(Cl)cccc1NS(=O)(=O)c1ccccc1`: the growth in experiment [1] was 97.3%; in experiment [2], 99.8%; in [3], 87.9%; in [4], 106%; in experiment [5], 106%; in [6] it was 96.7%. The growth in [7] is 102%; in experiment [8] it was 104%; in [9], 99%.

Regarding `C=C1C(=O)O[C@H]2[C@H]1CC/C(COC(=O)/C=C\C(=O)NCc1ccc(Cn3c(=O)sn(CCCC)c3=O)cc1)=C\CC[C@@]1(C)O[C@@H]21`, the growth in [1] is -29.8% (active); in experiment [2], -22.2% (active); in [3], -63.6% (active); in experiment [4] it was 20.5%; in experiment [5] it was -64.3% (active); in [10], -59.7% (active). In addition, the growth in experiment [7] is -97.4% (active); in experiment [8], -83.5% (active); in [9] it was -92.1% (active).

As for `CC(C)(C)OC(=O)N1Cc2cc3ccccc3nc2C1CO` (stereo unspecified), the growth is 118% in [1]; 101% in [2]; 76.8% in experiment [3]; 111% in experiment [4]; 103% in [5]; 96.9% in experiment [6]. Besides, the growth in [7] was 100%; in experiment [8] it was 101%; in experiment [9], 101%.

Take `O=C1C=CC(=Nc2cc(Br)c(O)c(Br)c2)C=C1`: the growth was 65.1% in experiment [1]; 62% in experiment [2]; 68.3% in experiment [3]; 96.8% in [4]; 43.7% in experiment [5]; 87.4% in experiment [6]. The growth in experiment [7] was 67.6%; in experiment [8], 48.6%; in [9], 75.1%.

On to `CN(C)c1ccc(-c2cc(-c3ccc(Nc4nc(Nc5ccccc5)nc(Nc5ccc(Cl)cc5)n4)cc3)nc(N)n2)cc1`, for which the growth in [1] was 34.4%; in experiment [2], 34.2%; in experiment [3] it was 48.2%; in experiment [4] it was 66.8%; in [5], 29.6%; in experiment [6], 31.3%. For the same molecule, the growth is 49.9% in experiment [7], 38.1% in [8] and 75.4% in experiment [9].

As to `O=C(Oc1ccc[nH]c1=O)c1cc([N+](=O)[O-])cc([N+](=O)[O-])c1`, the growth in [1] is 103%; in experiment [2], 112%; in experiment [3], 97.1%; in experiment [4] it was 114%; in [5], 109%; in experiment [6], 105%. Besides, the growth is 114% in experiment [7], 99.5% in experiment [8] and 122% in [9].

Turning to `O=C1N/C(=N/O)S/C1=C/c1cn(-c2ccccc2)nc1-c1ccccc1`, the growth in [2] is 112%; in [3], 70.6%; in [4] it was 107%; in experiment [5], 97%; in [10], 89.3%; in [6], 102%. Besides, the growth in [7] is 102%; in experiment [8], 68.6%; in experiment [9], 113%.
